# Screening data from PubChem.
# Only a selection was taken, and hits are over-represented in it overall.
# DUX4 txn inh: DUX4-mediated transcription inhibition. 293T-iDUX4 ZSCAN4-Gaussia luciferase reporter, 24 h; stronger effect = lower value. activity change, negative = inhibition, % (concentration not given with the values). hit rate 0.8% among 37,000. AID 1224904;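 active means mean inhibition of at least 10% in the main channel, exceeding the control channel by a set limit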;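 further: 0% = median of neutral control wells and -100% = median of positive control wells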
# Active calls of the source: *; ! = not active in a repeat.
SMILES,DUX4 txn inh
C/C=C/c1ccc([C@@H]2[C@H]3CN(CCC(F)(F)F)CCCCN3[C@H]2CO)cc1,5.0
O=C(C1CCC1)N1CC2(C1)[C@H](c1ccccc1)[C@@H](CO)N2Cc1nccs1,2.6
C[C@@H]1CN([C@H](C)CO)C(=O)c2ccccc2-c2ccccc2CO[C@@H]1CN(C)Cc1ccc(C(F)(F)F)cc1,-24.7*
OC[C@@H]1[C@@H](c2ccc(-c3cccc(F)c3)cc2)[C@H]2CN(Cc3cncnc3)CCCCN12,3.5
COc1ccc(S(=O)(=O)Nc2ccc3c(c2)C(=O)N([C@@H](C)CO)C[C@@H](C)[C@H](CN(C)Cc2ccc(C(=O)Nc4ccccc4N)cc2)OCCCC[C@@H](C)O3)cc1,-2.3
O=C(c1ccncc1)N1C[C@@H]2[C@H](c3ccccc31)[C@H](CO)N2C(=O)c1ccccn1,-4.4
O=C(CN1CCOCC1)N1C[C@@H]2N[C@H](C1)C2c1ccc(/C=C/c2ccccc2)cc1 (stereo partly specified),-4.9
O=C(C[C@H]1CC[C@@H]2[C@H](COC[C@@H](O)CN2C(=O)c2cccnc2)O1)Nc1ccc(-c2ccccc2)cc1,-2.3
N#C[C@@H]1[C@@H](c2ccccc2-c2cccc(F)c2)[C@@H](CO)N1C(=O)NC1CCCCC1,-29.2*
O=C(C[C@@H]1C[C@H]2c3cc(NC(=O)C4CCC4)ccc3O[C@H]2[C@H](CO)O1)NC1CCCC1,1.7
CN1c2ccc(-c3cccc(F)c3)cc2[C@H]2[C@H](CCN2C(=O)C2CCC2)[C@H]1CO,-7.0
O=S(=O)(c1ccccc1F)N1[C@@H]2CNC[C@H]1C2c1ccc(-c2ccncc2)cc1 (stereo partly specified),-2.0
COc1ccccc1-c1ccc(C2[C@H]3CNC[C@@H]2N3Cc2ccc(F)cc2)cc1 (stereo partly specified),16.8
COc1ccc(-c2ccc(C3[C@@H]4CN(C(=O)c5cnccn5)C[C@H]3N4)cc2)cc1 (stereo partly specified),-32.2*
CO[C@H]1CC[C@H]2CCN(C)C(=O)[C@@H](C)[C@@H](OC)CN(C)C(=O)c3cc(C#N)ccc3OC[C@@H]1O2,-0.1
CC(=O)N1CCCCN2[C@H](C1)[C@H](c1ccc(C#Cc3ccccc3F)cc1)[C@@H]2CO,-7.0
CN(C)CCCNC(=O)C[C@@H]1CC[C@H]2[C@@H](COc3ccc(NC(=O)c4ccccc4F)cc3C(=O)N2C)O1,5.8
CC=Cc1ccc2n(c1=O)C[C@@H]1[C@@H](CO)[C@H](C(=O)NCC3CC3)N(Cc3ccccc3)[C@H]21 (mixture of isomers),-5.0
OC[C@@H]1[C@H](c2ccc(-c3cccc(F)c3)cc2)[C@H]2CN(CCC(F)(F)F)CCCCN12,-46.7*
O=S(=O)(c1ccccc1F)N1CCCCN2[C@H](C1)[C@@H](c1ccc(-c3cncnc3)cc1)[C@@H]2CO,30.4
O=C(C[C@@H]1C=C[C@@H](NC(=O)C2CCC2)[C@@H](CO)O1)NCc1ccccc1Cl,7.9
COc1ccccc1CN1C[C@@H](C)[C@@H](OC)CN(C)C(=O)c2ccc(NC(C)=O)cc2OC[C@H]1C,-5.3
COc1ccc2c3c(n(C)c2c1)[C@H](CO)N(Cc1ccncc1)CC31CCN(C(=O)Cc2ccncc2)CC1,-4.0
O=S(=O)(c1ccccc1F)N1[C@@H]2CNC[C@H]1C2c1ccc(-c2cccc(F)c2)cc1 (stereo partly specified),3.4
CC(C)NC(=O)N1[C@@H]2CN(C(=O)Nc3cccc(Cl)c3)c3ccccc3[C@@H]2[C@@H]1CO,-3.6
SMILES,DUX4 txn inh
Cc1noc(C)c1NC(=O)Nc1ccc2c(c1)C(=O)N([C@H](C)CO)C[C@H](C)[C@H](CN(C)C(=O)Nc1cccc3ccccc13)O2,-4.5
CO[C@@H](CN(C)C(=O)Nc1ccc(Cl)cc1)[C@@H](C)CN(Cc1ccccc1Cl)[C@H](C)CO,2.1
O=C(NC1CCCC1)N1CCCCN2[C@H](C1)[C@H](c1ccc(-c3ccccc3)cc1)[C@@H]2CO,1.0
C[C@H]1CN([C@@H](C)CO)C(=O)c2ccccc2-c2ccccc2CO[C@H]1CN(C)Cc1ccc(O)cc1,4.4
O=S(=O)(c1ccccc1)N1CCCCN2[C@H](C1)[C@H](c1ccc(C#Cc3cccnc3)cc1)[C@@H]2CO,-45.3*
O=C(C[C@@H]1C[C@@H]2c3cc(NC(=O)Nc4ccc(C(F)(F)F)cc4)ccc3O[C@@H]2[C@H](CO)O1)NCc1ccc(Cl)cc1,3.0
CCC(=O)N1CC2(C1)[C@H](c1ccc(-c3ccccc3)cc1)[C@H](CO)N2C(C)=O,10.2
Cc1ccccc1S(=O)(=O)N1C[C@@H]2N[C@H](C1)C2c1ccc(-c2cccc(C#N)c2)cc1 (stereo partly specified),-71.5*!
Cc1ccc(CN2CC(=O)N3[C@H](C2)[C@H](c2ccc(-c4ccccc4F)cc2)[C@@H]3CO)cc1,1.7
COc1ccccc1-c1ccc([C@H]2[C@H](CO)N3CCCCN(Cc4ccncc4)C[C@@H]23)cc1,1.9
N#Cc1cccc(-c2ccc(C3[C@@H]4CN(S(=O)(=O)Cc5ccccc5)C[C@H]3N4)cc2)c1 (stereo partly specified),-40.8*
CCS(=O)(=O)N(C)C[C@H]1OCc2ccccc2-c2c(n(C)c3ccccc23)C(=O)N([C@H](C)CO)C[C@H]1C,5.5
O=C(C[C@H]1C[C@H]2c3cc(NC(=O)Cc4ccncc4)ccc3O[C@H]2[C@H](CO)O1)NCc1cc(F)ccc1F,-35.8*
COc1cccc(S(=O)(=O)N2C[C@H](O)COC[C@@H]3O[C@H](CC(=O)NCCCN4CCOCC4)CC[C@H]32)c1,8.5
C[C@@H]1CN([C@H](C)CO)C(=O)c2c(c3ccccc3n2C)-c2ccccc2CO[C@@H]1CN(C)Cc1cccc(C(F)(F)F)c1,-5.2
O=C(N[C@H]1CC[C@H](CC(=O)N2CCN(c3ccccc3)CC2)O[C@@H]1CO)c1ccncc1,0.8
O=C(c1ccc2c(c1)OCO2)N1CC[C@@H]2[C@H](CO)Nc3ccc(-c4ccccc4)cc3[C@@H]21,5.0
COCC(=O)Nc1ccc2c(c1)[C@H]1C[C@@H](CC(=O)N3CCOCC3)O[C@H](CO)[C@H]1O2,4.0
CCS(=O)(=O)N1CCCCN2[C@H](CO)[C@@H](c3ccc(-c4ccccc4C)cc3)[C@@H]2C1,9.6
N#Cc1cccc(-c2ccc(C3[C@@H]4CN(C(=O)C5CCOCC5)C[C@H]3N4)cc2)c1 (stereo partly specified),1.1
CO[C@@H](CN(C)C(=O)c1cnccn1)[C@@H](C)CN([C@H](C)CO)S(=O)(=O)c1ccc(F)cc1,3.1
O=C(Nc1cccc(F)c1)N1CC(=O)N2[C@H](C1)[C@H](c1ccc(C#CCC3CCCC3)cc1)[C@@H]2CO,-4.8
O=C(C[C@H]1C[C@@H]2c3cc(NC(=O)CC4CC4)ccc3O[C@@H]2[C@@H](CO)O1)NCCc1ccccc1,-3.1
C[C@H]1CN([C@@H](C)CO)C(=O)c2c(c3ccccc3n2C)-c2ccccc2CO[C@@H]1CN(C)Cc1ccncc1,5.3
COc1ccc(NC(=O)Nc2ccc3c(c2)[C@@H]2C[C@@H](CC(=O)N[C@@H](C)c4ccccc4)O[C@H](CO)[C@@H]2O3)cc1,4.1
CN1[C@@H]2CN(C(=O)C3CCOCC3)c3ccccc3[C@@H]2[C@@H]1CO,5.6
O=C(O)C[C@H]1C[C@@H]2c3cc(NS(=O)(=O)c4ccc(F)cc4)ccc3O[C@@H]2[C@H](CO)O1,2.3
